HCMV inh = inhibitors of human cytomegalovirus. actives 4.5% (n = 410,000). HFF cells, HCMV-luciferase reporter, 72 h; stronger effect = lower value. activity change, negative = inhibition, % at 57.5 µM; in the data active = activity change below about -60%; inconclusive = no clear call, values can overlap the other calls; inactive = above about -39%
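Two compound doses tested in HFFs infected with HCMV-luciferase, MOI 1 PFU/cell, 72 h at 37C. Lysate luminescence read with OneGlo; data normalized against buffer-only and 10uM Salinomycin inhibitor controls.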
HCV inhibitor = HCV inhibition | AID 651820 | actives 3.4% (n = 340,000) | Potency, µM (series often up to 41.8 µM), actives largely listed as inhibitors | Huh7.5.1 HCVcc-Cre infection, luciferase reporter, 44 h
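Infectious HCVcc-Cre (~0.5 moi) was added to cells just after compound, with cells seeded 4 h earlier at 1,000 per well. Luciferase activity after 44 h culture reported infection; substrate was incubated 15 min at room temperature before reading.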
SARS PLpro yeast-1 = SARS-CoV PLP inhibition in yeast. S. cerevisiae expressing SARS-CoV PLpro, growth rescue. Potency, µM (highest dose often 32.9 µM), most hits filed as activators. actives 0.19% (n = 330,000); calls by dose curve; also: nearly all actives have a fitted effect of over 55% in size
Sm TGR block = inhibitors of Schistosoma mansoni thioredoxin glutathione reductase. Q962Y6. purified TGR, DTNB reduction, TNB absorbance 405 nm. Potency, µM (top dose mostly 114 µM), actives largely listed as inhibitors. actives 3% (n = 360,000); also: nearly all actives have a fitted effect of over 60% in size
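TGR 20 nM + NADPH 100 uM (dispensed conc.), cpd preinc 15 min RT; start with NADPH (500 uM addition) then DTNB (15 mM addition). Kinetic TNB absorbance, 405 nm filter. Four-parameter Hill fit across titration.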
Pf growth 48h = P. falciparum growth inhibition at 48 hours (one generation) | AID 504832 | Potency, µM (top dose mostly 28.7 µM), actives largely listed as inhibitors | P. falciparum luciferase growth in erythrocytes, 48 h | actives 5.9% (n = 310,000)
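Luciferase-expressing parasites in RBCs, 2% Hct / 0.1% parasitemia final; RPMI 1640 + 0.5% Albumax; 37 C, 5% CO2, one generation; luminescence read-out, lower signal = inhibition.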
Pf growth 96h = P. falciparum growth inhibition at 96 hour, primary screen for plastid delayed-death inhibitors | Potency, µM (top dose mostly 28.7 µM), hits mostly inhibitors | actives 6.9% (n = 320,000) | P. falciparum luciferase reporter growth, 96 h
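Delayed-death screen, second-generation endpoint: infected erythrocytes, 2% hematocrit, 0.05% parasitemia final; 96 hours at 37 C, 5% CO2; luciferase detection reagent; luminescence decrease equals reduced growth.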
SARS PLpro yeast-2 = Inhibits SARS-CoV PLP in yeast, hit validation | shares compounds with SARS PLpro yeast-1 | yeast expressing SARS-CoV PLpro, growth phenotype rescue | calls only | actives 19% (n = 1,000); call rule not given here
Numbers stand for hits; . = inactive; ? = inconclusive; / = no result shown; + = active, no number. A selection: hits, their analogues and other compounds. The true share with any hit is near 15%. Unless noted, calls follow the shape of the dose curve; as a rule, active = well fitted curve in the direction sought with a large enough effect; inconclusive = small, poorly fitted or top-dose-only effect, or another doubt; inactive = no such curve, though single readings can be large; an effect the other way counts as inactive or inconclusive.

SMILES	HCMV inh	HCV inhibitor	SARS PLpro yeast-1	Sm TGR block	Pf growth 48h	Pf growth 96h	SARS PLpro yeast-2
O=c1c2ccccc2ncn1CCCSc1ccccc1	.	.	?	.	.	?	.
O=C(O)c1cc(-c2ccc(Cl)cc2)n(-c2cccc(Cl)c2)n1	.	.	.	.	.	.	/
COc1ccc(CCn2c(C)cc(C(=O)CCl)c2C)cc1OC	-100	?	10µM	11µM	?	?	+
Cc1ccccc1NC(=O)C1CCC(CNS(=O)(=O)c2ccc3c(c2)C(C)(C)C(=O)N3C)CC1 (configuration not stated)	.	/	/	.	/	/	/
CCOc1ccc(N/C(=N/c2nc(C)cc(C)n2)NC(C)=O)cc1	.	.	.	.	?	.	/
COc1ccc(C2C(C(=O)O)c3ccccc3C(=O)N2Cc2ccco2)cc1 (configuration not stated)	.	.	.	.	.	.	/
O=S1(=O)C=C[C@@H](COCc2ccccc2)N1Cc1ccc(Br)cc1	.	/	/	/	/	/	/
Cc1c(C(=O)OCC2CCCO2)[nH]c2c1C(=O)CC(c1ccco1)C2 (configuration not stated)	/	?	?	?	?	/	.
COc1cccc(OC)c1C(=O)Nc1cccc(NC(=O)c2cccs2)c1	.	.	.	.	.	?	/
CCOC(=O)c1cc2c(=O)n3ccccc3nc2n(Cc2ccco2)c1=NC(=O)c1ccc(Br)cc1	.	/	/	?	/	/	/
CCOc1cccc(-c2cc(NCCc3ccccn3)n3nccc3n2)c1	.	/	/	/	/	/	/
O=C(NC1CCCCCC1)C(=S)NCc1ccccc1	.	.	.	/	.	?	/
COc1ccc(C2=NCCn3c2c2ccc(C(F)(F)F)cc2[n+]3[O-])cc1	.	.	.	.	?	.	/
O=C(NN=Cc1ccc(O)cc1O)c1ccccc1NS(=O)(=O)c1cccs1	.	?	1.12µM	/	/	/	.
CCn1nc(C)c(CN2CCC(C(=O)Nc3cccc(-c4cccc(Cl)c4)c3)CC2)c1C	.	?	.	.	?	.	/
CN(C)CCN(Cc1ccco1)c1ccccn1	.	.	/	/	/	/	/
CCn1c(O)c(/C=N/NC(=O)c2ccncc2)c(=O)n(CC)c1=S	?	.	?	.	.	.	.
CCCCn1c(O)c(/C=N/NC(=O)c2ccncc2)c(=O)[nH]c1=S	.	.	.	?	.	.	/
O=S(=O)(NCCc1csc(-c2cccnc2)n1)c1ccc2c(c1)OCCO2	?	.	?	.	.	?	.
Cc1nn(C)c(C)c1/C=C1/CC2C3CC=C4CC(O)CCC4(C)C3CCC2(C)C1=O (configuration not stated)	.	.	13µM	.	?	?	.
O=C1c2ccccc2NC(c2cn[nH]c2-c2ccc(Cl)cc2)N1O (configuration not stated)	.	?	7.9µM	.	?	.	?
Cc1ccc(Cc2cnc(NC(=O)c3ccc4c(c3)CC(c3ccccc3)OC4=O)s2)cc1 (configuration not stated)	.	/	/	.	/	/	/
CCCCC(=O)NC(c1ccc(N(CC)CC)cc1)c1ccc2cccnc2c1O (configuration not stated)	-95.7	1.41µM	3.98µM	.	?	.	?
O=C(NCc1ccco1)c1ccc(COc2ccc(Cl)cc2)cc1	.	.	.	.	?	?	/
O=C1C(c2ccccc2)=C(N2CC2)c2ccccc21	.	.	?	.	5.86µM	3.7µM	.
SMILES	HCMV inh	HCV inhibitor	SARS PLpro yeast-1	Sm TGR block	Pf growth 48h	Pf growth 96h	SARS PLpro yeast-2
COc1ccc(-n2nc(C(=O)Nc3cc(C)ccn3)c3c4ccccc4n(C)c3c2=O)cc1	.	/	/	.	/	/	/
CCn1cc(C(=O)NC(C)c2ccccc2)c(=O)c2cc(S(=O)(=O)N3CCc4ccccc4C3)ccc21 (configuration not stated)	.	/	/	.	/	/	/
Cc1cc2c(cc1S(=O)(=O)N1CCN(c3ccc(Cl)cc3)CC1)OCCN2C	.	?	0.89µM	.	.	.	.
CCCC(=O)NC(c1ccc2c(c1)OCO2)c1cc(Cl)c2cccnc2c1O (configuration not stated)	/	1.12µM	2.82µM	.	?	.	.
O=C(Nc1ccc(F)c(F)c1)c1ccccc1-c1ccccc1	.	.	14µM	.	.	.	.
COc1ccc(NC(=O)Cn2c(=O)n(-c3ccccc3)c(=O)c3c4c(sc32)CCCC4)cc1	.	/	/	.	/	/	/

High-throughput results deposited in PubChem by National Center for Advancing Translational Sciences (NCATS).
